The source made the active and inactive calls.
Columns and labels:
[1] = compounds binding Alexa647 anti-His antibody – biochemical, small-molecule microarray, 635 nm fluorescence, artefact control for SMM control protein annotation, primary screen (AID 1128); settings: higher = more signal;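 note: score merges feature fluorescence with signal-to-noise for each printed compound spot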
[2] = system: Human papillomavirus type 1a E7 protein (residues 1-88); test: HPV1a E7 small-molecule binders, primary screen, biochemical, small-molecule microarray, residues 1-88, 635 nm (AID 1129); settings: small-molecule microarray binding, fluorescence 635 nm; higher = more signal
[3] = target: Focal adhesion kinase 1 (Homo sapiens) (UniProt Q05397); test: PTK2 protein binding on printed compound slides – biochemical, small-molecule microarray, 635/667 nm fluorescence, BSA, DTT, primary screen (AID 1130); settings: 635 nm fluorescence, higher = more signal;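 note: composite of spot emission at 667 nm and signal to noise over triplicate slides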
Focal adhesion kinase 1 (Homo sapiens), sequence (Q05397 whole entry, looked up): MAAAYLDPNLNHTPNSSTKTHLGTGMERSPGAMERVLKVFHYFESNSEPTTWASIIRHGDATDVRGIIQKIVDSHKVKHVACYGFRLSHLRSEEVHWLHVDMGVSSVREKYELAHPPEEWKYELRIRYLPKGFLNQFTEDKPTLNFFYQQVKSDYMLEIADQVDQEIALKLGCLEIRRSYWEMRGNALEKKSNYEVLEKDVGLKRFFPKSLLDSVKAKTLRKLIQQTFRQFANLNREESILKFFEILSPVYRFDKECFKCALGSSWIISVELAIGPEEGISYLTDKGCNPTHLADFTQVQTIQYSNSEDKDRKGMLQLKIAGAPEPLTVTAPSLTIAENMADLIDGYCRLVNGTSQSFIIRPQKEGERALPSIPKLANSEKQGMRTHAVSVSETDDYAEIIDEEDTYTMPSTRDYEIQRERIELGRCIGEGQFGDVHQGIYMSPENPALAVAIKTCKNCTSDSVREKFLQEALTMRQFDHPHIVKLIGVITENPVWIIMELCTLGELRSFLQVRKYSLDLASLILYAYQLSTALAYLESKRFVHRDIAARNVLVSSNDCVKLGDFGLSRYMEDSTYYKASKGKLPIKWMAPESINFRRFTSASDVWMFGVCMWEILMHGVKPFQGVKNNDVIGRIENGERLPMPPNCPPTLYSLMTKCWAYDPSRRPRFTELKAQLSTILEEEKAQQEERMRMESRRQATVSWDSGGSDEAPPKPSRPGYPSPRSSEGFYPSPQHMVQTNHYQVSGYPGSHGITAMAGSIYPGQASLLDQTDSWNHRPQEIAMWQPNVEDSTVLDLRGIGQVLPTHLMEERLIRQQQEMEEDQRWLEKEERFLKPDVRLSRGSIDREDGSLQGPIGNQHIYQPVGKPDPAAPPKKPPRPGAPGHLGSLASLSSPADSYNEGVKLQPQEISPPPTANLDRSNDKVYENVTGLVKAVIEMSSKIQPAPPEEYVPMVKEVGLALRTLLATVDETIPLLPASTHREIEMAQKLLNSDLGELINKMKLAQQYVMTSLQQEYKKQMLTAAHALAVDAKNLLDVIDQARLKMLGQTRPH

[4] = system: Fibrinogen (Alexa647-labelled); test: Alexa647-fibrinogen binding to printed small molecules – biochemical, small-molecule microarray, 635/667 nm fluorescence, artefact control for SMM control-protein annotation, profiling panel (AID 1131); settings: fibrinogen-A647 binding fluorescence, higher = more signal;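 note: z-score merges 667 nm fluorescence with per-spot signal-to-noise over triplicate slides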
[5] = target: Follistatin (Homo sapiens) (UniProt P19883); test: FST protein binding to printed compounds – biochemical, small-molecule microarray, 635/667 nm fluorescence, primary screen (AID 1132); settings: 635 nm fluorescence, higher = more signal
Follistatin (Homo sapiens), sequence (P19883 whole entry, looked up): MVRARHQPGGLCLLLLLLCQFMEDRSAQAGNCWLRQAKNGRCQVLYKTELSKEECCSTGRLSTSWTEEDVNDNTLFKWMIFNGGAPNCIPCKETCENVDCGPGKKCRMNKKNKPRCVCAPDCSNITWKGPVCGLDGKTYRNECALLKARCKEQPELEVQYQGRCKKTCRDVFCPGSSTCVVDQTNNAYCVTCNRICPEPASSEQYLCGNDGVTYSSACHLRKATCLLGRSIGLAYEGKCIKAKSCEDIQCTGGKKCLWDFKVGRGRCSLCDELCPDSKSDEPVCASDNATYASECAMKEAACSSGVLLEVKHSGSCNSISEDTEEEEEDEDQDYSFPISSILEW

[6] = target: Fibroblast growth factor 2 (Homo sapiens) (UniProt P09038); test: basic fibroblast growth factor binding to printed compounds – biochemical, small-molecule microarray, 635/667 nm fluorescence, primary screen (AID 1133); settings: FGF2, fluorescence 635/667, higher = more signal
Fibroblast growth factor 2 (Homo sapiens), sequence (P09038 whole entry, looked up): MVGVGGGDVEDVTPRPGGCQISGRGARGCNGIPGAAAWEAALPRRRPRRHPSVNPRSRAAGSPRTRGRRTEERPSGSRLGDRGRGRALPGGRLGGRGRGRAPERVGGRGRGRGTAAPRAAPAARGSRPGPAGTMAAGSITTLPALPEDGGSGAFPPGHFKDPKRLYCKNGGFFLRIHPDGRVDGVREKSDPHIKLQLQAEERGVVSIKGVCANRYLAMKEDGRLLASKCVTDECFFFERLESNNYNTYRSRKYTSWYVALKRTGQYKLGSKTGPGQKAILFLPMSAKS

[7] = JC-1 mitochondrial potential readout, lung cancer cells – cell-based, A549, JC-1 fluorescence, basal, 24 h, 100 nL, profiling panel (AID 1138); settings: higher = more signal;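 note: A549 lung adenocarcinoma cells under basal conditions with no added stimulus; test concentration not given here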
Lefty1 = Lefty1 protein binding to printed compounds – biochemical, small-molecule microarray, 635/667 nm fluorescence, primary screen (AID 1139); settings: fluorescence 635/667, higher = more signal
[8] = system: wheat germ agglutinin (Triticum aestivum), Alexa647-labelled; test: Alexa647-WGA lectin binding to printed small molecules – biochemical, small-molecule microarray, 635/667 nm fluorescence, artefact control for SMM control-protein annotation, profiling panel (AID 1140); settings: WGA-A647 binding, 635 nm fluorescence, higher = more signal;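 note: score merges 667 nm feature emission with signal to noise over triplicate slides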
[9] = target: Luciferin 4-monooxygenase (Photinus pyralis) (UniProt P08659); test: inhibition of purified Photinus pyralis luciferase – biochemical, luminescence, purified enzyme, 2006 set, primary screen (AID 1141); settings: purified firefly luciferase, SteadyGlo luminescence, 30 min; higher = more signal, called active from +8 up or from −8 down;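 note: cell-free assay with purified firefly luciferase at 100 ng per well in PBS; test concentration not given here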
Luciferin 4-monooxygenase (Photinus pyralis), sequence (P08659 whole entry, looked up): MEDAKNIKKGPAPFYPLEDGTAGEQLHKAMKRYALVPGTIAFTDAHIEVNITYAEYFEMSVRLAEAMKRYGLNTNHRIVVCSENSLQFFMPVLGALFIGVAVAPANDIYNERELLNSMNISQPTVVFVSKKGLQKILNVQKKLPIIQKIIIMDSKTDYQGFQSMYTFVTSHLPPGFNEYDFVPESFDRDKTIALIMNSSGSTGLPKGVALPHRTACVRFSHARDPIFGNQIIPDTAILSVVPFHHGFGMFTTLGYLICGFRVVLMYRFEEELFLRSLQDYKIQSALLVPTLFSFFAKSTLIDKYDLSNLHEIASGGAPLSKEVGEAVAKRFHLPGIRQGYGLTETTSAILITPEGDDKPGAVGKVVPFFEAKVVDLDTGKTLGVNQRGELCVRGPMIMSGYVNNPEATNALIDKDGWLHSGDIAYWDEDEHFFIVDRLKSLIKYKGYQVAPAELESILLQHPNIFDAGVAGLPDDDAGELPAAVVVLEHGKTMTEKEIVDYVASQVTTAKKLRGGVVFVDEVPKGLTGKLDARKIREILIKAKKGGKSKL

## C=CCN1C(=O)[C@]2(O[C@H](CCO)[C@@H]([Si](C)(C)c3ccc(OC)cc3)[C@@H]2C)c2cc(N3C(=O)c4ccccc4Oc4ccccc43)ccc21
[1]
  composite z-score: 0.309
[2]
  composite z-score: 1.14
[3]
  composite z-score: 0.215
[4]
  composite z-score: 0.694
[5]
  composite z-score: 0.157
[6]
  composite z-score: 0.0857
[7]
  z-score: -1.36
Lefty1
  composite z-score: 0.591
[8]
  composite z-score: 0.51
[9]
  z-score: 0.368 (inactive)

## COC(=O)[C@@]1(Cc2ccc(F)cc2)[C@H]2c3cc(C(=O)N4CCCC4)n(CCSCCO)c3C[C@H]2CN1C(=O)c1ccccc1
[1]
  composite z-score: 0.163
[2]
  composite z-score: 0.767
[3]
  composite z-score: 1.11
[4]
  composite z-score: 0.982
[5]
  composite z-score: -0.16
[6]
  composite z-score: -0.79
[7]
  z-score: 0.281
Lefty1
  composite z-score: -0.973
[8]
  composite z-score: 0.679
[9]
  z-score: 0.5 (inactive)

## CCCCCCCCCCC(O)C1C=CC2C(=O)N(C)C(=O)C2N1Nc1ccccc1 (stereo not given)
[1]
  composite z-score: -0.901
[2]
  composite z-score: -0.339
[3]
  composite z-score: 0.365
[4]
  composite z-score: -0.624
[5]
  composite z-score: -1.68
[6]
  composite z-score: -1.84
[7]
  z-score: 0.172
Lefty1
  composite z-score: -1.75
[8]
  composite z-score: -0.848
[9]
  z-score: -0.319 (inactive)

## C=CCNC(=O)[C@@H]1[C@H]2C(=O)O[C@H](c3ccccc3)[C@H](c3ccccc3)N2[C@H](c2ccc(OCCO)cc2)[C@@]12C(=O)Nc1ccc(C#CC3=CCCCC3)cc12
[1]
  composite z-score: 1.15
[2]
  composite z-score: 1.23
[3]
  composite z-score: 1.08
[4]
  composite z-score: 0.972
[5]
  composite z-score: 1.1
[6]
  composite z-score: 0.582
[7]
  z-score: -1.56
Lefty1
  composite z-score: 1.11
[8]
  composite z-score: 0.898
[9]
  z-score: -0.806 (inactive)

## COc1cc(Cc2cc3c(c(-c4ccccc4)n2)[Si](C(C)C)(C(C)C)OC3)cc(OC)c1OC
[1]
  composite z-score: -0.753
[2]
  composite z-score: -1.33
[3]
  composite z-score: -0.517
[4]
  composite z-score: 0.107
[5]
  composite z-score: 0.0972
[6]
  composite z-score: 0.542
[7]
  z-score: 0.489
Lefty1
  composite z-score: -0.194
[8]
  composite z-score: 0.712
[9]
  z-score: -0.111 (inactive)

## COc1ccc([Si](C)(C)[C@@H]2[C@@H](CC(=O)N3Cc4ccccc4C[C@H]3CO)O[C@]3(C(=O)N(Cc4ccc(I)cc4)c4ccccc43)[C@H]2C)cc1
[1]
  composite z-score: 0.521
[2]
  composite z-score: 0.963
[3]
  composite z-score: 0.0916
[4]
  composite z-score: 0.838
[5]
  composite z-score: 1.59
[6]
  composite z-score: 1.65
[7]
  z-score: -0.26
Lefty1
  composite z-score: 1.58
[8]
  composite z-score: 0.373
[9]
  z-score: 0.798 (inactive)

## CO[C@H]1O[C@H](CO)[C@@H](OC(=O)Nc2ccccc2)[C@@H]2OC(=O)[C@@H](Cc3ccccc3)C/C=C/C[C@H](Cc3ccccc3)C(=O)O[C@@H]12
[1]
  composite z-score: 2.4
[2]
  composite z-score: 0.426
[3]
  composite z-score: 0.348
[4]
  composite z-score: 0.0766
[5]
  composite z-score: 0.661
[6]
  composite z-score: 0.0861
[7]
  z-score: -0.282
Lefty1
  composite z-score: 0.449
[8]
  composite z-score: 0.95
[9]
  z-score: -0.283 (inactive)

## C=CCC(OC(C)=O)[C@@H]1[C@@H](N(Cc2cccc3ccccc23)C(=O)c2ccc(C)cc2)c2cc(OCCCO)ccc2N1C(=O)Cc1ccc2ccccc2c1 (stereo not given in full)
[1]
  composite z-score: -0.2
[2]
  composite z-score: -0.0179
[3]
  composite z-score: 0.358
[4]
  composite z-score: 0.535
[5]
  composite z-score: 0.142
[6]
  composite z-score: -0.0243
[7]
  z-score: 1.62
Lefty1
  composite z-score: -0.136
[8]
  composite z-score: -0.0836
[9]
  z-score: -0.667 (inactive)

## CC(C)C(=C=CC[C@H](O)c1cccc(OCCO)c1)C[C@H](O)c1ccccn1
[1]
  composite z-score: 0.474
[2]
  composite z-score: 0.534
[3]
  composite z-score: 0.0358
[4]
  composite z-score: -1.37
[5]
  composite z-score: 0.972
[6]
  composite z-score: 0.236
[7]
  z-score: 0.717
Lefty1
  composite z-score: 0.788
[8]
  composite z-score: 0.641
[9]
  z-score: -0.147 (inactive)

## COCCOC(=O)N1C(=O)[C@@]2(c3ccccc31)[C@H](C(=O)Nc1nc3ccccc3s1)[C@H]1C(=O)O[C@H](c3ccccc3)[C@H](c3ccccc3)N1[C@@H]2c1ccccc1OCCO
[1]
  composite z-score: 1.55
[2]
  composite z-score: 1.19
[3]
  composite z-score: -0.0016
[4]
  composite z-score: 0.941
[5]
  composite z-score: 1.17
[6]
  composite z-score: 0.676
[7]
  z-score: -2.3
Lefty1
  composite z-score: 0.42
[8]
  composite z-score: 1.19
[9]
  z-score: -0.653 (inactive)

## [N-]=[N+]=NCc1ccccc1C[C@]1(C(=O)N2CCCCC2)COC(c2ccc(OCCCO)cc2)=N1
[1]
  composite z-score: 1.13
[2]
  composite z-score: 1.07
[3]
  composite z-score: 0.401
[4]
  composite z-score: 0.932
[5]
  composite z-score: 0.687
[6]
  composite z-score: 0.765
[7]
  z-score: 2.45
Lefty1
  composite z-score: -0.432
[8]
  composite z-score: 0.827
[9]
  z-score: -1.71 (inactive)

## COc1ccc([Si](C)(C)[C@H]2[C@H](CCO)O[C@@]3(C(=O)N(Cc4ccccc4)c4ccc(NC(=O)[C@H](C)O)cc43)[C@@H]2C)cc1
[1]
  composite z-score: 0.779
[2]
  composite z-score: 1.16
[3]
  composite z-score: 0.361
[4]
  composite z-score: 0.967
[5]
  composite z-score: 0.578
[6]
  composite z-score: -0.145
[7]
  z-score: -0.924
Lefty1
  composite z-score: 0.575
[8]
  composite z-score: 0.75
[9]
  z-score: -0.355 (inactive)

## COc1ccc([Si](C)(C)[C@@H]2[C@@H](CC(=O)N(CCO)Cc3ccccc3)O[C@]3(C(=O)N(Cc4cccc(I)c4)c4ccccc43)[C@H]2C)cc1
[1]
  composite z-score: 0.853
[2]
  composite z-score: 1.12
[3]
  composite z-score: -0.14
[4]
  composite z-score: 0.604
[5]
  composite z-score: 1.48
[6]
  composite z-score: 1.68
[7]
  z-score: -0.781
Lefty1
  composite z-score: 1.51
[8]
  composite z-score: 0.618
[9]
  z-score: -0.216 (inactive)

## COC(=O)C1=CC(CCCO)=CC(c2ccc(CN3CCCC3)cc2)N(C)C=C1C(=O)OC (stereo not given)
[1]
  composite z-score: 1.73
[2]
  composite z-score: 0.821
[3]
  composite z-score: 0.111
[4]
  composite z-score: 1.01
[5]
  composite z-score: 0.468
[6]
  composite z-score: -0.232
[7]
  z-score: 0.915
Lefty1
  composite z-score: -0.079
[8]
  composite z-score: 1.01
[9]
  z-score: -0.208 (inactive)

## COCCOC(=O)N1C(=O)[C@@]2(c3cc(C#CC4=CCCCC4)ccc31)[C@H](C(=O)N1CCCCCCC1)[C@H]1C(=O)O[C@H](c3ccccc3)[C@H](c3ccccc3)N1[C@@H]2c1ccccc1OCCO
[1]
  composite z-score: 0.316
[2]
  composite z-score: 1.19
[3]
  composite z-score: 0.391
[4]
  composite z-score: 0.461
[5]
  composite z-score: 1.42
[6]
  composite z-score: 0.679
[7]
  z-score: -1
Lefty1
  composite z-score: 1.01
[8]
  composite z-score: 0.275
[9]
  z-score: 0.104 (inactive)

Reference: PubChem BioAssay
